{"source": "PubChem BioAssay AID1259240", "about": "(Keith Lab, Institute of Cancer Science, University of …, 2017)", "note": "Unmarked numbers belong to inactive results. The source made the active and inactive calls. No stated cut-off is given here; in the data, active means fold change mostly below about -2 (no sharp cut-off); inactive means mostly above about -1.8.", "data": [{"experiment": "TERT promoter activity modulators, primary screen, cell-based, luciferase reporter, human (AID 1259240)", "conditions": "A2780 TERT promoter luciferase reporter, 16 h; at 20 µM, fold versus average of vehicle-only wells", "values": [{"smiles": "CCOP(=O)(OCC)C(Nc1ccccc1)c1ccco1", "note": "(stereo unspecified)", "fold change": 1.02}, {"smiles": "Cc1cc(NC(=O)CSCc2nc(-c3cccc(Cl)c3)oc2C)no1", "fold change": 1.06}, {"smiles": "CN(CC(=O)NCc1ccco1)S(=O)(=O)c1ccc2c(c1)CCC(=O)N2", "fold change": -1.35}, {"smiles": "N#Cc1ccc(Cn2c(=O)n(Cc3ccccc3Cl)c(=O)c3cccnc32)cc1", "fold change": -1.11}, {"smiles": "CC(C)c1ccc(NC(=O)Nc2ccc3snnc3c2)cc1", "fold change": -1.62}, {"smiles": "Cc1noc(C(=O)NCC(C)C)c1Cl", "fold change": -1.74}, {"smiles": "CN(CC(=O)Nc1nccs1)S(=O)(=O)c1ccc2c(c1)n(C)c(=O)c(=O)n2C", "fold change": 1.27}, {"smiles": "c1cncc(Cc2nnc(N3CCC4(CC3)OCCO4)c3ccccc23)c1", "fold change": -1.13}, {"smiles": "Cc1ccc(N2C(=O)c3n[nH]c(C)c3C2c2ccccc2F)cc1", "note": "(stereo unspecified)", "fold change": 1.63}, {"smiles": "CCN1CCN(CCNc2cc(C)nc3c(-c4ccc(OC)c(OC)c4)c(C)nn23)CC1", "fold change": -1.31}, {"smiles": "O=c1/c(=C/c2ccco2)sc2nc(-c3ccco3)nn12", "fold change": -1.71}, {"smiles": "COc1cc(-c2nc3s/c(=C\\c4cccs4)c(=O)n3n2)cc(OC)c1OC", "fold change": 1.19}, {"smiles": "Cc1cccc2sc(NC(=O)c3ccc(CNc4c(NC5CCCC5)c(=O)c4=O)cc3)nc12", "fold change": -1.04}, {"smiles": "CCc1nc(N)c(C#N)c(-c2cccnc2)c1C", "fold change": "-2.52 (active)"}, {"smiles": "Cc1cc(/C=C2/SC(=S)N(CC(=O)O)C2=O)c(C)n1-c1ccncc1", "fold change": "-3.58 (active)"}, {"smiles": "C=CCOc1ccc(-c2nc3s/c(=C\\c4cccc(OC(C)=O)c4)c(=O)n3n2)cc1", "fold change": 1.2}]}]}
